A selection: hits, their analogues and other compounds. The true share with any hit is near 4%.
D1 antag – antagonists of human D1 dopamine receptor; P21728; HEK293 TREx D1 cells, calcium flux, dopamine EC80; hits give low values; activity change, negative = inhibition, % at 10 µM; 360,000 tested, 3.2% active; AID 504652; in the data active = activity change below about -30%
Target sequence (P21728 whole entry, looked up): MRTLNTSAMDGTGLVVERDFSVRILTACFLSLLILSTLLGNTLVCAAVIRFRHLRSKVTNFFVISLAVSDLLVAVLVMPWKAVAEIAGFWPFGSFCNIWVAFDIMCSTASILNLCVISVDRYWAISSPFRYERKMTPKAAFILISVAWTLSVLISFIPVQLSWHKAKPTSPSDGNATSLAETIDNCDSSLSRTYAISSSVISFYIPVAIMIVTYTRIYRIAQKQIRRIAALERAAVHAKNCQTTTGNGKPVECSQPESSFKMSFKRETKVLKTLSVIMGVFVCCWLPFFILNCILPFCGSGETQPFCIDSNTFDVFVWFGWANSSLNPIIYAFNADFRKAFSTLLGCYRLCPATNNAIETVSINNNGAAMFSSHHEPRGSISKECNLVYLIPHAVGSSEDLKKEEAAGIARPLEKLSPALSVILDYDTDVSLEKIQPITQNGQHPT
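Tetracycline-induced HEK293 Trex D1 cells, force-coupled to calcium, dye-loaded; compounds added and read 180 s, then EC80 dopamine added and calcium flux tracked kinetically another 180 s.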
TRHR enhancer – allosterically enhances the human TRH receptor; P34981; TRHR cells, fluo-8 calcium fluorescence, EC20 TRH enhancement; enhancement, % at 2 µM; 360,000 tested, 0.66% active; AID 493056; in the data active = enhancement above about 30%
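Enhancer read-out: after compound pinning and an initial kinetic agonist-mode read, an EC20 of TRH (10 nM final) was injected and fluo-8 calcium signal (Ex 480/Em 530) followed at 1 s/cycle for 100 cycles in TRHR-expressing cells.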
D1 ag – activates the human D1 dopamine receptor; P21728; HEK293 T-REx D1 cells, calcium flux, agonist mode; activation, % at 2 µM; 360,000 tested, 1% active; AID 504660
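Inducible HEK293 T-REx D1 cells, force-coupled to calcium signalling, were plated at 4000 cells/well with tetracycline and held overnight at 30 C. After no-wash calcium dye loading, compound-evoked calcium rise over 180 s flagged agonists.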
D1 PAM – potentiators of human D1 dopamine receptor; HEK293 TREx D1 cells, calcium flux, dopamine EC20 potentiation; potentiation, % at 10 µM; AID 504651; 360,000 tested, 0.036% active; in the data active = potentiation above about 30%
Glioma ERSR ind – ER stress response induction in glioma. U87-MG GRP78 promoter luciferase reporter, 16 h. Potency, µM, most hits filed as activators. 420,000 tested, 0.02% active; active = well fitted activation curve with a large enough effect; also: series mostly up to about 76 µM; nearly all actives have a fitted effect of over 35% in size
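Stably transfected U87-MG glioma cells carrying a GRP78-based luciferase sensor; 16 h compound incubation. Luminescence end-point read 10 min after Bright-Glo addition at room temperature.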
TRHR ag – TRH receptor (human) agonism; P34981; TRHR cells, calcium flux fluo-8, FDSS agonist mode; activation, % at 2 µM; 360,000 tested, 0.18% active
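In this calcium-flux screen, cells bearing human TRHR are dye-loaded with fluo-8, baselined for 10 cycles, then exposed to library compounds; positive kinetic calcium responses during the agonist phase mark hits, with TRH as control.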
Numbers stand for hits; – = inactive; · = no result shown. Rule as the data show it, unless noted: active = activation above about 30%; inactive = the rest.

SMILES | D1 antag | TRHR enhancer | D1 ag | D1 PAM | Glioma ERSR ind | TRHR ag
CCN(CC(=O)Nc1cc(Cl)ccc1C)C(=O)C1CCN(c2ncnc3sc(C)c(C)c23)CC1 | · | · | · | · | – | ·
Cc1ccc2c(c1)C1CN(C)CCC1N2Sc1ccccc1[N+](=O)[O-] (configuration not stated) | -95.0 | – | – | – | – | –
COc1ccc(N=Nc2[nH]c3ccc(C)cc3c2O)cc1 | – | – | – | – | – | –
CN(C)C(=O)CSc1nc(-c2ccccc2)c(-c2ccccc2)o1 | – | – | – | – | – | –
COc1ccc(S(=O)(=O)NCc2ccc3c(c2)OCO3)cc1C | -87.3 | – | – | – | – | –
OCCCCNCc1ccc(OCc2ccccc2)cc1 | – | – | – | – | – | –
O=[N+]([O-])c1ccc(CN2CCN(c3ccc(Cl)cc3)CC2)o1 | -32.3 | – | – | – | – | –
CC(=O)N(CCN(C(C)=O)c1ccccc1)c1ccccc1 | – | – | – | – | – | –
CCn1cc(C(=O)OCC(=O)c2cc(C)n(-c3ccc(OC(F)F)cc3)c2C)c(=O)c2ccc(C)nc21 | -32 | – | – | – | – | –
Cc1[nH]ccc(=O)c1OCc1ccc(Cl)cc1 | – | – | – | – | – | –
N#CC1=C(Nc2ccccc2)SC=C(c2ccc(Cl)c(Cl)c2)N=C1N1CCOCC1 | -60 | – | – | – | – | –
COC(=O)COc1cc(OCC(=O)OC)c2c(-c3ccccc3)cc(=O)oc2c1 | – | – | – | – | – | –
C=CCN1C(=Nc2cccnc2)SCC1(O)c1ccc(C)cc1 (configuration not stated) | -56 | – | – | – | · | –
Cn1cc(CN2CCC(C(O)c3cccs3)CC2)c(-c2cccc(Cl)c2)n1 (configuration not stated) | – | – | 41 | – | – | –
CC1(C)CC(=O)C2=C(C1)c1c(ccc3ccccc13)NC2c1ccco1 (configuration not stated) | – | – | – | 30.3 | – | –
Cc1cccc(C(=O)NC2CCN(C(=O)Nc3ccc(F)cc3)CC2)c1 | – | – | – | · | – | –
CCN(CC)CCNC(=O)c1[nH]c2ccc(OCc3ccccc3)cc2c1C | -64.0 | – | 126.2 | – | – | –
O=C(Nc1ccc(N2CCCCC2)c(Cl)c1)c1ccc(N2CCOCC2)c([N+](=O)[O-])c1 | -48.1 | – | – | – | – | –
Cc1ccc(S(=O)(=O)N2CCN(C(=O)COC(=O)/C=C/c3ccc([N+](=O)[O-])cc3)CC2)c(C)c1 | · | · | · | · | – | ·
CCOC(=O)c1nn(-c2ccc(C)cc2)c(=O)cc1OCC(=O)Nc1cccc(OC)c1 | -58.5 | – | – | – | – | –
O=C(CNC(=O)c1ccco1)N/N=C/c1cc(Br)ccc1O | – | – | – | – | – | –
Cc1cc(C(=O)COC(=O)c2ccccc2O)c(C)n1CC1CCCO1 (configuration not stated) | – | – | – | – | – | –
CC(=NCCc1ccccc1)C1=C(O)CSC1=O | -46 | – | – | – | – | –
CC(=O)N(C(C)=O)N1C(=O)c2cccc3c(N4CCOCC4)ccc(c23)C1=O | – | – | 30.6 | – | – | –
CCCCC1CCC(C(=O)N(C)CC(=O)Nc2cccc(F)c2)CC1 (configuration not stated) | – | – | – | – | – | –
SMILES | D1 antag | TRHR enhancer | D1 ag | D1 PAM | Glioma ERSR ind | TRHR ag
CN(c1ccccc1)S(=O)(=O)c1ccc(C(=O)Nc2nnc(-c3ccco3)o2)cc1 | -32 | – | – | – | – | –
CCOC(=O)c1c(CSc2ccc(CC)cc2)oc2ccc(O)c(CN(C)C)c12 | – | – | 44.8 | – | – | –
CC1CCN(Cc2c(C(=O)N/N=C/c3ccccc3O)nnn2-c2nonc2N)CC1 | – | – | – | – | – | –
CCOC(=O)c1sc(Nc2nc3c(F)cccc3s2)cc1C | – | – | – | – | – | –
Cc1nc(SCCc2ccccc2)[nH]c(=O)c1C | – | – | – | – | – | –
C/C(=N\Nc1ccc(C#N)cc1[N+](=O)[O-])c1ccc(O)cc1 | -43.1 | – | – | – | – | –
CCCN1C(=O)c2cccc3c(N4CCCCC4)ccc(c23)C1=O | – | – | 63.3 | – | – | –

Screening data from PubChem.
